Source: PubChem BioAssay (Tox21)
Records with an inconclusive call do not appear. Calls of active or inactive are those of the source. Unless noted, the call rests on the fitted dose curve; in most records, active means well fitted curve in the direction sought with a large enough effect in the repeat runs; inconclusive means weak or mixed curves; inactive means no such curve, though single readings can be large; an effect the other way counts as inactive or inconclusive.
On the % scale 0 is the no-effect control and ±100 the full control effect; potency means the concentration at half of the fitted maximal effect.

Experiment: qHTS assay to identify small molecule agonists of H2AX - cell viability counter screen (AID 1224847; calls by dose curve; further: nearly all actives have a fitted effect of over 30% in size; on activity change, negative = cytotoxicity: top concentration of the series differs between compounds)
Conditions: CHO-K1 viability, CellTiter-Glo luminescence, 3 h; series mostly up to 154 µM; activity change, negative = cytotoxicity: at the top concentration
How it was run: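 We seed wild-type CHO-K1 cells overnight, treat them for 3 hr at 37C with compounds in 15-concentration series, and quantify remaining viability by CellTiter-Glo luminescence.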
With CC1(C)C(=O)N(CO)C(=O)N1CO the “activity change, negative = cytotoxicity” value was 1.52% (inactive). In the case of CCOC(=O)CN, the “activity change, negative = cytotoxicity” value is reported as -0.813% (inactive). With O=C1OC(=O)c2ccc3c4c(ccc1c24)C(=O)OC3=O the “activity change, negative = cytotoxicity” value was -1.62% (inactive). For CC(C)=CC1CC(C)CCO1 (stereo not drawn), the “activity change, negative = cytotoxicity” value was 2.22% (inactive). With CC(C)(C)C1=CC(=O)C=C(C(C)(C)C)C1=O the “activity change, negative = cytotoxicity” value was 2.79% (inactive). For CCCC(O)C(O)CO (stereo not drawn), the “activity change, negative = cytotoxicity” value was 1.02% (inactive). With COc1ccccc1C=O the “activity change, negative = cytotoxicity” value was 1.01% (inactive). With CCCCCCCC(OC)OC the “activity change, negative = cytotoxicity” value was -0.367% [at 70.9 µM] (inactive). For CCCCCCCCCCCCCCNCCO, the Potency was 55.2 µM (active). With CCOC(=O)COc1ccc(C)cc1 the “activity change, negative = cytotoxicity” value was 0.205% (inactive). For c1ccc(Sc2ccccc2)cc1, the “activity change, negative = cytotoxicity” value was -8.76% (inactive). For COc1cccc(O)c1, the “activity change, negative = cytotoxicity” value was 0.368% (inactive). In the case of Cc1cccc(Br)c1, the “activity change, negative = cytotoxicity” value is reported as 1.7% (inactive). With CCc1cccc(C)c1 the “activity change, negative = cytotoxicity” value was 1.37% (inactive). With Brc1ccccn1 the “activity change, negative = cytotoxicity” value was 0.596% (inactive). In the case of CCOB(OCC)OCC, the “activity change, negative = cytotoxicity” value is reported as -2.06% (inactive). With CC(=O)O[C@@H]1C[C@@H]2CC[C@@]1(C)C2(C)C the “activity change, negative = cytotoxicity” value was 0.0895% (inactive). With Oc1cc2ccccc2cc1O the “activity change, negative = cytotoxicity” value was 0.44% (inactive). In the case of O=C(O)CCCCCCC(=O)O, the “activity change, negative = cytotoxicity” value is reported as 0.923% (inactive). With Cc1ccc(N)cc1O the Potency was 101 µM (active). In the case of CCCCCCCCC(C)=O, the “activity change, negative = cytotoxicity” value is reported as 0.449% (inactive). In the case of c1ccc2c(c1)CCC2, the “activity change, negative = cytotoxicity” value is reported as 2.77% (inactive). For Cn1cnc2ncnc(N)c21, the “activity change, negative = cytotoxicity” value was -3.5% [at 70.9 µM] (inactive). With Clc1nc2ccccc2s1 the “activity change, negative = cytotoxicity” value was 0.651% (inactive). In the case of CC(=O)c1ccccc1N, the “activity change, negative = cytotoxicity” value is reported as -0.642% (inactive). With OCCN1CN(CCO)CN(CCO)C1 the “activity change, negative = cytotoxicity” value was 0.0354% (inactive). In the case of OCCCc1cccnc1, the “activity change, negative = cytotoxicity” value is reported as 2.24% (inactive). With CN(C)CCN1CCOCC1 the “activity change, negative = cytotoxicity” value was -0.0133% (inactive). In the case of COc1ccc(C#N)cc1, the “activity change, negative = cytotoxicity” value is reported as -0.395% (inactive). In the case of CC(C)=C1CC[C@@H](C)CC1=O, the “activity change, negative = cytotoxicity” value is reported as -1.54% (inactive). For NCCCC(O)(P(=O)(O)O)P(=O)(O)O, the “activity change, negative = cytotoxicity” value was 3.71% [at 70.9 µM] (inactive). With OCCC(O)CO (stereo not drawn) the “activity change, negative = cytotoxicity” value was -0.289% (inactive). In the case of CCOCN(C(=O)CS(=O)(=O)O)c1c(C)cccc1CC, the “activity change, negative = cytotoxicity” value is reported as -0.576% (inactive). For CC(=O)C=O, the “activity change, negative = cytotoxicity” value was 0.585% (inactive). For C=CC(C)C#N (stereo not drawn), the “activity change, negative = cytotoxicity” value was -1.61% (inactive). With CCC(=O)CC(C)CC (stereo not drawn) the activity change, negative = cytotoxicity was -3.23% [at 0.582 µM] (inactive).

Experiment: qHTS RealTime-Glo MT Cell Viability Assay in HepG2 cells - 24 hour (AID 1224867); further: nearly all actives have a fitted effect of over 50% in size
Conditions: RealTime-Glo luminescence; series mostly up to 76.8 µM; activity change, negative = cytotoxicity: at the top concentration
How it was run: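 Luminescence read-out: viable HepG2 cells reduce a prosubstrate to a NanoLuc substrate, giving a signal proportional to live cell number. Reads taken at 0, 8, 16, 24, 32 and 40 h of compound exposure at 37 C.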
In the case of CC1(C)C(=O)N(CO)C(=O)N1CO, the “activity change, negative = cytotoxicity” value is reported as 0.078% (inactive). In the case of CCOC(=O)CN, the “activity change, negative = cytotoxicity” value is reported as -2.28% (inactive). In the case of O=C1OC(=O)c2ccc3c4c(ccc1c24)C(=O)OC3=O, the “activity change, negative = cytotoxicity” value is reported as -3.34% (inactive). For CC(C)=CC1CC(C)CCO1 (stereo not drawn), the “activity change, negative = cytotoxicity” value was 4.04% (inactive). In the case of CC(C)(C)C1=CC(=O)C=C(C(C)(C)C)C1=O, the “activity change, negative = cytotoxicity” value is reported as 0.378% (inactive). With CCCC(O)C(O)CO (stereo not drawn) the “activity change, negative = cytotoxicity” value was -2.07% (inactive). In the case of COc1ccccc1C=O, the “activity change, negative = cytotoxicity” value is reported as 0.902% (inactive). With CCCCCCCC(OC)OC the “activity change, negative = cytotoxicity” value was -1.24% [at 35.3 µM] (inactive). For CCCCCCCCCCCCCCNCCO, the Potency was 13.4 µM (active). In the case of CCOC(=O)COc1ccc(C)cc1, the “activity change, negative = cytotoxicity” value is reported as -0.263% (inactive). In the case of c1ccc(Sc2ccccc2)cc1, the “activity change, negative = cytotoxicity” value is reported as -0.605% (inactive). For COc1cccc(O)c1, the “activity change, negative = cytotoxicity” value was 3.44% (inactive). In the case of Cc1cccc(Br)c1, the “activity change, negative = cytotoxicity” value is reported as -1.09% (inactive). With CCc1cccc(C)c1 the “activity change, negative = cytotoxicity” value was 0.385% (inactive). For Brc1ccccn1, the “activity change, negative = cytotoxicity” value was 0.0567% (inactive). For CCOB(OCC)OCC, the “activity change, negative = cytotoxicity” value was -0.0656% (inactive). With CC(=O)O[C@@H]1C[C@@H]2CC[C@@]1(C)C2(C)C the “activity change, negative = cytotoxicity” value was 2.17% (inactive). In the case of Oc1cc2ccccc2cc1O, the “activity change, negative = cytotoxicity” value is reported as 3.07% (inactive). For O=C(O)CCCCCCC(=O)O, the “activity change, negative = cytotoxicity” value was -0.966% (inactive). For Cc1ccc(N)cc1O, the “activity change, negative = cytotoxicity” value was 1.37% (inactive). For CCCCCCCCC(C)=O, the “activity change, negative = cytotoxicity” value was 0.0382% (inactive). For c1ccc2c(c1)CCC2, the “activity change, negative = cytotoxicity” value was 0.459% (inactive). With Cn1cnc2ncnc(N)c21 the “activity change, negative = cytotoxicity” value was 0.0222% [at 35.3 µM] (inactive). In the case of Clc1nc2ccccc2s1, the “activity change, negative = cytotoxicity” value is reported as 0.368% (inactive). For CC(=O)c1ccccc1N, the “activity change, negative = cytotoxicity” value was -1.28% (inactive). For OCCN1CN(CCO)CN(CCO)C1, the “activity change, negative = cytotoxicity” value was 1.97% (inactive). For OCCCc1cccnc1, the “activity change, negative = cytotoxicity” value was 0.524% (inactive). In the case of CN(C)CCN1CCOCC1, the “activity change, negative = cytotoxicity” value is reported as 2.91% (inactive). For COc1ccc(C#N)cc1, the “activity change, negative = cytotoxicity” value was -4.11% (inactive). For CC(C)=C1CC[C@@H](C)CC1=O, the “activity change, negative = cytotoxicity” value was -0.581% (inactive). For NCCCC(O)(P(=O)(O)O)P(=O)(O)O, the “activity change, negative = cytotoxicity” value was 1.5% [at 35.3 µM] (inactive). For OCCC(O)CO (stereo not drawn), the “activity change, negative = cytotoxicity” value was -4.97% (inactive). For CCOCN(C(=O)CS(=O)(=O)O)c1c(C)cccc1CC, the “activity change, negative = cytotoxicity” value was 5.8% (inactive). For CC(=O)C=O, the “activity change, negative = cytotoxicity” value was 0.452% (inactive). For C=CC(C)C#N (stereo not drawn), the “activity change, negative = cytotoxicity” value was 2.46% (inactive). For CCC(=O)CC(C)CC (stereo not drawn), the activity change, negative = cytotoxicity was -0.146% [at 0.29 µM] (inactive).

Experiment: qHTS RealTime-Glo MT Cell Viability Assay in HEK293 cells - 32 hour (AID 1224868); further: nearly all actives have a fitted effect of over 50% in size; on activity change, negative = cytotoxic: top concentration of the series differs between compounds
Conditions: RealTime-Glo luminescence; series mostly up to 76.8 µM; activity change, negative = cytotoxic: at the top concentration
How it was run: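 Nonlytic real-time viability readout: viable cells convert prosubstrate to NanoLuc substrate, giving luminescence proportional to live cell number. HEK293, 600 cells/well, compound added after 5 h, continuous culture at 37 C.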
For CC1(C)C(=O)N(CO)C(=O)N1CO, the “activity change, negative = cytotoxic” value was 6.83% (inactive). For CCOC(=O)CN, the “activity change, negative = cytotoxic” value was 0.715% (inactive). With O=C1OC(=O)c2ccc3c4c(ccc1c24)C(=O)OC3=O the “activity change, negative = cytotoxic” value was -1.8% (inactive). With CC(C)=CC1CC(C)CCO1 (stereo not drawn) the “activity change, negative = cytotoxic” value was 2.83% (inactive). In the case of CC(C)(C)C1=CC(=O)C=C(C(C)(C)C)C1=O, the “activity change, negative = cytotoxic” value is reported as 13.9% (inactive). With CCCC(O)C(O)CO (stereo not drawn) the “activity change, negative = cytotoxic” value was 3.41% (inactive). In the case of COc1ccccc1C=O, the “activity change, negative = cytotoxic” value is reported as 6.78% (inactive). With CCCCCCCC(OC)OC the “activity change, negative = cytotoxic” value was 7.41% [at 35.3 µM] (inactive). For CCCCCCCCCCCCCCNCCO, the Potency was 13.4 µM (active). For CCOC(=O)COc1ccc(C)cc1, the “activity change, negative = cytotoxic” value was 0.901% (inactive). For COc1cccc(O)c1, the “activity change, negative = cytotoxic” value was 11.4% (inactive). In the case of Cc1cccc(Br)c1, the “activity change, negative = cytotoxic” value is reported as -1.05% (inactive). In the case of CCc1cccc(C)c1, the “activity change, negative = cytotoxic” value is reported as -0.436% (inactive). For Brc1ccccn1, the “activity change, negative = cytotoxic” value was 1.24% (inactive). With CC(=O)O[C@@H]1C[C@@H]2CC[C@@]1(C)C2(C)C the “activity change, negative = cytotoxic” value was 5.36% (inactive). With O=C(O)CCCCCCC(=O)O the “activity change, negative = cytotoxic” value was -3.1% (inactive). In the case of CCCCCCCCC(C)=O, the “activity change, negative = cytotoxic” value is reported as 11% (inactive). For c1ccc2c(c1)CCC2, the “activity change, negative = cytotoxic” value was 2.25% (inactive). For Cn1cnc2ncnc(N)c21, the “activity change, negative = cytotoxic” value was 34.4% [at 35.3 µM] (inactive). In the case of Clc1nc2ccccc2s1, the “activity change, negative = cytotoxic” value is reported as -6.56% (inactive). For OCCN1CN(CCO)CN(CCO)C1, the “activity change, negative = cytotoxic” value was -20.4% (inactive). With OCCCc1cccnc1 the “activity change, negative = cytotoxic” value was -2.72% (inactive). With CN(C)CCN1CCOCC1 the “activity change, negative = cytotoxic” value was 8.81% (inactive). With COc1ccc(C#N)cc1 the “activity change, negative = cytotoxic” value was -13.3% (inactive). In the case of CC(C)=C1CC[C@@H](C)CC1=O, the “activity change, negative = cytotoxic” value is reported as 3.67% (inactive). For NCCCC(O)(P(=O)(O)O)P(=O)(O)O, the “activity change, negative = cytotoxic” value was 13.3% [at 35.3 µM] (inactive). With OCCC(O)CO (stereo not drawn) the “activity change, negative = cytotoxic” value was 16.5% (inactive). In the case of CCOCN(C(=O)CS(=O)(=O)O)c1c(C)cccc1CC, the “activity change, negative = cytotoxic” value is reported as 8.98% (inactive). For CC(=O)C=O, the “activity change, negative = cytotoxic” value was 1.02% (inactive). In the case of C=CC(C)C#N (stereo not drawn), the “activity change, negative = cytotoxic” value is reported as 10.1% (inactive). In the case of CCC(=O)CC(C)CC (stereo not drawn), the activity change, negative = cytotoxic is reported as 3.77% [at 0.29 µM] (inactive).
